# This is a sample that favours compounds with a hit; in the whole collection about 3% have one here.
# Peg3 prom inh: Peg3 promoter-driven luciferase inhibitors, primary screen, cell-based, HeLa, luciferase luminescence; HeLa PEG-Prom luciferase reporter, overnight; inhibition, % at 20 µM; 360,000 compounds, 1.7% hits; AID 588405, 2011;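 active = inhibition of at least 50% at 20 µM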
# KKLEB tox: cytotoxicity in KKLEB CF airway cells, primary screen, cytotoxicity control for CF NF-kB inhibitor project, cell-based, uHTS, fluorescence assay plates | 360,000 compounds, 0.36% hits | KKLEB CF airway cells viability, ATPlite luminescence, overnight; hits give low values; cells stimulated with P. aeruginosa culture filtrate | AID 602141, 2011 | activity change (cytotoxicity), % at 5 µM;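 active = corrected activity change at or below -50% at 5 µM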
# CF NFkB inh: inhibitors of PAF-induced NF-kB signaling, primary screen, cell-based, GFP fluorescence, uHTS; KKLEB NF-kB-GFP reporter, GFP fluorescence overnight; inhibition, % at 5 µM; 360,000 compounds, 0.86% hits;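 active = at least 50% inhibition at 5 µM, scaled per plate between neutral and stimulator controls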;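 note: PAF is a Pseudomonas aeruginosa culture filtrate used as stimulus; plate controls were PAF-stimulated DMSO wells for no effect and unstimulated DMSO wells for full effect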
# HIF-2a block: HIF-2a reporter inhibitors, primary screen, luminescence, 786-0 RCC cells | inhibition, % at 18.8 µM | AID 624352, 2012 | 786-0 RCC cells HIF-2a reporter, luciferase luminescence, overnight | 360,000 compounds, 0.72% hits;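 active = inhibition of the luminescence signal of 40% or more relative to plate controls, in a single-dose primary screen at 18.75 µM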
# TRPM1 prom inh: inhibitors of MITF-dependent TRPM1 promoter reporter, primary screen, cell-based, SK-MEL-5, single point, luciferase. 330,000 compounds, 0.83% hits. SK-MEL-5 TRPM1 promoter luciferase, 24 h. inhibition, % at 12.5 µM;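 active = mean inhibition across replicates of 60% or more, whatever share of single replicates reaches that level; inconclusive = some that reach 60%, reason not given; inactive = mean inhibition across replicates below 60%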
# ABHD5 PLIN5 PPI: ABHD5-PLIN5 interaction inhibitors, primary screen, cell lysate, split luciferase complementation, luminescence; inhibition, % at 4 µM; Split G. princeps luciferase complementation, 4 h; 360,000 compounds, 0.78% hits; AID 602281, 2012; Perilipin-5 (Homo sapiens) + 1-acylglycerol-3-phosphate O-acyltransferase ABHD5 (Homo …;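 active = inhibition above the mean inhibition across every tested compound plus 3 SD, cut at about 22% in these data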;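 note: 0% = DMSO only wells and the 100% control is not disclosed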
# Target sequence (Q00G26 whole entry, looked up): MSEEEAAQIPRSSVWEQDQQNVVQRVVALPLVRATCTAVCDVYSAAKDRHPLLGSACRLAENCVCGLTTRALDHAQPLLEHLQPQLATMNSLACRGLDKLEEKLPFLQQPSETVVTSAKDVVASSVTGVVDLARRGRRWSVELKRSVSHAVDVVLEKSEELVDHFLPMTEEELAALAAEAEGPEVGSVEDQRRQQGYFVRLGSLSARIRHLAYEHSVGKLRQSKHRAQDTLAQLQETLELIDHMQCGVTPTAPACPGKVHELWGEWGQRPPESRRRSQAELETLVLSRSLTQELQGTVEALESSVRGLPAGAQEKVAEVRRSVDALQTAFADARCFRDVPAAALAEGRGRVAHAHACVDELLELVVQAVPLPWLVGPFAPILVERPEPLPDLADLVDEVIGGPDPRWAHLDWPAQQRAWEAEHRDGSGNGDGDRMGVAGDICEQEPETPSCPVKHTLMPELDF
# Target sequence (Q8WTS1 whole entry, looked up): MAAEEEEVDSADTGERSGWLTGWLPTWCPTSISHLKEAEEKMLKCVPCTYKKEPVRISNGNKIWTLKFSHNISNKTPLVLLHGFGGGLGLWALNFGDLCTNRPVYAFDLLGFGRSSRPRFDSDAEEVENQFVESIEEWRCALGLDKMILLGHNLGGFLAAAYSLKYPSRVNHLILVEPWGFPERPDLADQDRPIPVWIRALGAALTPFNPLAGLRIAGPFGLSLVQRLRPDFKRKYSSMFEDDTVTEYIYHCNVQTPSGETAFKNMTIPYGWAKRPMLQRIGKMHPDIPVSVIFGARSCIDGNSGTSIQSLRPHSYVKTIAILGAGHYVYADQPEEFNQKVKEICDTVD
# Mdm2-MdmX confirm: retested Mdm2-MdmX interaction blockers, confirmation, cell-based, luminescence, single concentration, set 2 | shares compounds with HIF-2a block | SaOS-2 split-luciferase Mdm2/MdmX complementation | inhibition, % at 8 µM | 740 compounds, 99% hits;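 active = mean inhibition of the luminescence signal across two replicates at or above 26 percent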
# HIF-2a conf: HIF-2a reporter inhibitor retest, confirmation, luminescence, 786-0 RCC cells; HIF-2a luciferase reporter luminescence, overnight; shares compounds with HIF-2a block; inhibition, % at 18.8 µM; 1,800 compounds, 56% hits; AID 651580, 2012;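 active = mean inhibition across four replicates of at least 40 percent at the single tested concentration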
# HIF-1a cs: HIF-1a luciferase reporter signal reduction – MiaPaCa-2 cells, single concentration, counter-screen for HIF-2a inhibitor project, confirmation. shares compounds with HIF-2a block. MiaPaCa-2 HIF-1a luciferase reporter, desferoxamine, overnight. inhibition, % at 18.8 µM. 1,800 compounds, 72% hits. AID 651589, 2012;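 active = mean inhibition of the reporter signal across four replicates at the single tested dose of 50% or more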
# * = called active by the depositor; u = inconclusive; x = not tested or not shown; ! = not active in a repeat.
SMILES,Peg3 prom inh,KKLEB tox,CF NFkB inh,HIF-2a block,TRPM1 prom inh,ABHD5 PLIN5 PPI,HIF-2a conf,HIF-1a cs,others
Cc1c(CCC(=O)N2CCC[C@H]2C(=O)O)c(=O)oc2c(C)c3oc4c(c3cc12)CCCC4,-64,3,15,57*,-3,-1,71*,42,
COc1ccccc1NC(=O)CSc1nnc2ccc(-c3ccccn3)nn12,2,8,-3,2,6,11,x,x,
COc1ccc(-c2ccc(CN3C(C(C)C)C(=O)N(Cc4cn(CCC5OCCO5)nn4)CCS3(=O)=O)cc2)cc1OC (stereo not given),13,-16,29,5,x,-2,x,x,
COc1ccc(S(=O)(=O)N2CCCCC2)cc1NC(=O)c1c(F)cccc1Cl,20,10,-6,-4,3,19,x,x,
Cn1c(=O)c2c(nc(CN3CCc4ccccc4C3)n2Cc2cccc(Cl)c2)n(C)c1=O,41,-2,40,43*,x,2,15,76*,
O=C(O)c1ccc(/C=N/NC(=O)c2ccc(NS(=O)(=O)c3cccs3)cc2)cc1,-1,6,31,14,2,5,x,x,
CC(C)c1ccc(NC(=O)N2CCCC2C(=O)Nc2ccc(-n3cnnn3)cc2)cc1 (stereo not given),-21,3,-12,-23,5,-1,x,x,
CC(=O)N1N=C(c2ccco2)CC1c1cccs1 (stereo not given),2,-2,0,-1,11,-4,x,x,
CC(=O)N(c1ccc2oc(=O)sc2c1)S(=O)(=O)c1cccs1,-4,8,-9,14,4,9,x,x,
Clc1cccc(Cc2c(C3CCCCC3)nc3ccc(Br)cn23)c1,-9,-2,13,-15,x,-7,x,x,
COc1cc(C=CC(=O)c2cc(OC)c(OC)c(OC)c2)cc(OC)c1OC,71*,7,24,59*,67*,17,89*,105*,
CC(C)(C)C(=O)N1CCN(c2ccnc3cc(Cl)ccc23)CC1,24,-4,16,29,12,-6,x,x,
O=c1cccc2c1c1cc[nH]c3ccc(=O)n2c31,28,-4,47,36,29,-2,x,x,Mdm2-MdmX confirm=93*
COc1ccc(C(=O)c2ccc(CC(=O)O)s2)cc1,-7,-2,10,59*,20,0,66*,61*,
Cn1cncc1C#Cc1c(C=O)[nH]c2ccccc12,46,-13,43,43*,62*,4,38,88*,
O=C(O)c1cc(NC(=O)c2ccc(Cl)c([N+](=O)[O-])c2)cc(C(=O)O)c1,11,13,-7,13,5,7,x,x,
COC(=O)c1ccc(C(=O)OC)c(-n2c(=O)c3ccccc3c3ccccc3c2=O)c1,23,-18,4,45*,41,-1,52*,-6,
CS(=O)(=O)c1ccc2nc(NC(=O)c3ccccc3)sc2c1,-227,-4,3,-171,-61,-5,x,x,
O=C(OCC(=O)N1CCN(c2ccccc2)CC1)c1nc(Cl)ccc1Cl,14,-1,12,8,11,-2,x,x,
CCOC(=O)Cc1csc(NC(=S)NC(=O)c2ccc(C)cc2)n1,47,-33,13,96*,-19,0,99*,97*,
Cc1ccc(C(C)C)c(OCC(=O)Nc2ccc3c(c2)nc(CCN2CCCCC2)n3C)c1,105*,-16,20,23,95*,17,x,x,Mdm2-MdmX confirm=101*
O=c1cc(O)c(-c2ccc(Cl)cc2)c(Cl)[nH]1,9,3,0,17,16,4,x,x,
CCNC(=O)C1(C)CCCN(C(=O)c2cc(OC)ccc2Br)C1 (stereo not given),0,-8,-2,9,x,5,x,x,
C(#Cc1ccccc1)C[N+]1(CC#Cc2ccccc2)CCCCC1,14,-9,4,9,44,-1,x,x,
Cc1ccc(-n2c(=O)[nH]c3c(C(N)=O)nc(C(C)C)nc32)cc1,17,0,1,19,14,-1,x,x,
SMILES,Peg3 prom inh,KKLEB tox,CF NFkB inh,HIF-2a block,TRPM1 prom inh,ABHD5 PLIN5 PPI,HIF-2a conf,HIF-1a cs,others
Cc1ccc(CCNC(=O)c2cc(-c3ccncc3)nc3ccc(S(=O)(=O)N4CCOCC4)cc23)cc1,4,9,10,10,4,4,x,x,
Cc1ccc(NC(=O)c2cc3ccccc3oc2=O)cc1S(=O)(=O)N(C)C,77*,-20,-1,81*,76*,-6,88*,88*,
Brc1cc(Br)c2ncnc(N3CCCCC3)c2c1,56*,-20,52*,54*,51,-1,25,88*,
O=C1/C(=C\c2ccc(O)cc2)SC(=S)N1Cc1ccccc1,4,6,6,-18,-8,0,x,x,
CCOC(=O)C1=C(C)N=c2sc(=Cc3cc(Cl)c(OCC(=O)O)c(Cl)c3)c(=O)n2C1c1cccc(OC)c1 (stereo not given),47,-12,27,44*,x,5,46*,24,
COc1ccc(/C=C2\SC(=O)N(CCNC(=O)Cn3[nH]c(=O)c4ccccc4c3=O)C2=O)cc1,12,-11,10,45*,8,-13,77*,12,
Cc1ccc(N2C(=O)N(CC(=O)Nc3cc(F)ccc3C)C(=O)C2C)cc1 (stereo not given),8,10,-6,1,-2,4,x,x,
Cn1cnnc1SCC(=O)Nc1ccc2ccccc2c1,-50,-8,0,-85,-22,-2,x,x,
CCN1CCN(Cc2ccc(NC(=O)c3cc(NC(=O)c4cncc(-c5ccc(C#N)cc5)c4)cc(OC)c3)cc2C(F)(F)F)CC1,106*,-73*!,57*!,89*!,97*,13,17,98*,

# Compound activity: PubChem, several laboratories
